Source: PubChem
A selection: hits, their analogues and other compounds. The true share with any hit is near 12%.
CHX counter: counter-screen for Shiga toxin inhibitors: cycloheximide protein synthesis inhibition; cell reporter, cycloheximide protein synthesis inhibition counterscreen; max response, %; 12% of 300,000 active; AID 2314; in the data active = max response mostly above about 13%, no sharp cut-off; inactive = mostly below about 14%; also: read at 38.3 µM for the half of the compounds with a filed dose; 0% is about no effect
Shiga toxin inh: blocks Shiga toxin action in Vero cells. 9.2% of 290,000 active. Vero cells, Shiga toxin protein synthesis inhibition reporter. AID 2315. inhibition, % at 38.7 µM; in the data active = inhibition mostly above about 28%, no sharp cut-off; inactive = mostly below about 43%; also: 0% is about no effect
Marburg entry inh: blocks Marburg virus binding to or entry into cells. Marburg virus pseudotyped entry inhibition, cell reporter. Potency, µM (series often up to 37.8 µM), for the others: top-dose activity change, negative = inhibition, actives largely listed as inhibitors. 1.8% of 300,000 active. AID 540276; calls by dose curve; tested in HEK293 cells; also: potency is read from the fitted curve at half-maximal effect; % is scaled to controls: 0 for no effect and ±100 for the full control effect
Lassa entry inh: Lassa virus entry inhibition | Lassa virus pseudotype entry inhibition, cell reporter | AID 540256 | Potency, µM (doses to about 37.9 µM), for inactives: at the top dose activity change, negative = inhibition, hits mostly inhibitors | 1.2% of 300,000 active; calls by dose curve; tested in HEK293 cells; also: potency is read from the fitted curve at half-maximal effect; % is scaled to controls: 0 for no effect and ±100 for the full control effect; nearly all actives have a fitted effect of over 50% in size
An asterisk follows results filed as active; u = inconclusive; x = no result shown; ! = a repeat was not active; [ ] = remark or other dose.

SMILES | CHX counter | Shiga toxin inh | Marburg entry inh | Lassa entry inh
COc1ccc(S(=O)(=O)n2nc(-c3ccco3)nc2NCc2ccc(OC)c(OC)c2)cc1 | x | x | -20%[46.1 µM] | -13%[46.1 µM]
Cc1ccccc1NC(=O)CSc1nnc(-c2cccc(Cl)c2)o1 | x | x | u | 2%[46.1 µM]
CCOc1ccccc1NC(=O)c1sc2nc3n(c(=O)c2c1C)CCCCC3 | x | x | x | 3%[46.1 µM]
CCOc1ccc2oc(C(=O)Nc3ccc4c(c3)OCO4)c(C)c2c1 | 25* | 106* | -30%[46.1 µM] | 10%
O=C(CCn1cnc2ccccc2c1=O)NCc1ccccc1 | x | x | x | 5%[46.1 µM]
CCOc1ccc(CNC(=O)c2cccc(NC(=O)C3=C(C)OCCS3)c2)cc1 | 17* | 8 | x | x
N=C(N)SCCN | x | x | 35µM*! | 22%
CCOC(=O)c1ccc(NC(=O)c2csc3c2CCCC3)cc1 | x | x | 21%[46.1 µM] | x
O=C1CCC(=O)N1c1ccc(CSc2nc3ccccc3[nH]2)cc1 | 27* | 87* | u | 5%
CC(=NC1CCCCC1)C1=C(O)c2ccccc2C1=O | 46* | 50 | u | u
NCc1ccc(-c2nc3ccccc3o2)cc1 | 59* | 93* | -4% | x
O=C(CNC(=O)c1cc2ccccc2o1)NCc1cccs1 | -2 | 13 | u | u
Cc1ccsc1C(=O)Nc1ccc(OCc2ccccc2)cc1 | 18* | 68* | 32%[46.1 µM] | 1%[46.1 µM]
Cc1cccc(Nc2nc(C)nc3c2oc2ccccc23)c1 | 19* | 42 | x | x
Cc1ccc(NC(=O)c2cc(C)n(-c3cccc(C)c3)c2C)cc1 | 76* | 72* | 6.5µM* | 10µM*
CN1C(=O)C(Cc2c[nH]c3ccccc23)NC1=S (stereo not drawn) | 30* | 47* | x | x
CCOc1ccc(S(=O)(=O)N2CCOCC2)cc1NC(=O)CSCc1c(C)noc1C | x | x | 2%[46.1 µM] | -1%
O=C(NC(=S)NCC1CCCO1)c1ccccc1Br (stereo not drawn) | 16 | 9 | u | 3%
Cc1ccc(NC(=S)N2CCCCC2)cc1C | 20* | 43* | 7%[46.1 µM] | -5%
COc1ccc(-n2c(C)c(C(C)=O)c3cc(O)ccc32)cc1 | -4 | -2 | -9% | x
Cc1nc2ccccn2c1C(=O)N=Nc1c(O)n(CCC(C)C)c2ccccc12 | -2 | -11 | x | x
O=C(Nc1ccc2c(c1)OCO2)c1c[nH]c(=O)n(-c2ccc(F)cc2)c1=O | 16* | 19 | 4% | 7%
COC(=O)c1ccc(NC(=S)NC2CCCCC2)cc1 | 23 | 41* | 4% | 0%
Cc1c(N=Cc2nc3ccccc3n2C)c(=O)n(-c2ccccc2)n1C | 49* | 64* | 26% | 26%
O=C(NCCOc1cccc2cccnc12)c1cccs1 | 22 | 46* | -22%[46.1 µM] | -23%[46.1 µM]
SMILES | CHX counter | Shiga toxin inh | Marburg entry inh | Lassa entry inh
O=C(CCS(=O)(=O)c1ccccc1)NCCS(=O)(=O)c1ccccc1 | 4 | -6 | -4%[46.1 µM] | 6%
C=CCn1c(CNc2ccc(C)cc2)nnc1SCC(=O)N/N=C/c1ccc(O)cc1 | 1 | -9 | u | -16%
Cc1cc2c(NCCc3ccccc3)ncnc2s1 | 25* | 65* | 7.1µM* | u
CCOC(=O)N1CCC(NC(=O)CCc2c(C)nc3c(c(C)nn3C(C)(C)C)c2C)CC1 | 1 | 17 | u | u
COC(=O)c1[nH]c2ccc(C)cc2c1NC(=O)CN1CCN(c2ccc(F)cc2)CC1 | -2 | -4 | u | 13µM*
Cc1onc(-c2ccccc2Cl)c1C(=O)Nc1nc2c(s1)CCCC2 | 69* | 127* | u | u
CC(C)(CS(=O)(=O)[O-])NC(=O)CC[N+](C)(C)CCO | -2 | -9 | 2.8µM* | 3%
O=C(NCc1cccc(Br)c1)C1CCCCN1S(=O)(=O)c1ccc(F)cc1 (stereo not drawn) | x | x | x | -3%[46.1 µM]
COc1cc(Cl)cc(/C=C/c2ccc3cccc(O)c3n2)c1OC | 6 | 11 | 1%[46.1 µM] | 0%
COc1ccc2[nH]cc(CCNC(=O)Nc3cccc(F)c3)c2c1 | x | x | u | -29%[46.1 µM]
COCC(=O)n1nc(-c2ccc(Cl)cc2)nc1NCc1ccc(F)cc1 | 38* | 48* | u | 0%
CCN(CC)CCCn1c(C)cc2c(c1=O)[C@H](c1ccc(OC)c(OC)c1OC)C(C#N)=C(N)O2 | x | x | 9% | x
CCCc1c(C(=O)N/N=C/C(C)=C/c2ccco2)nnn1-c1nonc1N | 2 | -2 | x | x
C=CCOC(=O)C1=C(C)NC(=O)NC1c1cc(Cl)cc(Cl)c1OC (stereo not drawn) | -2 | -11 | x | x
CC(C)Cn1cc(C(=O)N2CCN(c3ccccn3)CC2)c2c3ccccc3n(C)c2c1=O | -1 | 2 | 16µM* | 6.5µM*
NS(=O)(=O)c1ccc(N=Nc2c(O)[nH]c3ccc(Cl)cc23)cc1 | x | x | x | 2.8µM*
Cc1ccc(NC(=O)Nc2cccc(C)n2)cc1 | 49* | 103* | x | -1%[46.1 µM]
CCOC(=O)c1c(C)[nH]c(C)c1S(=O)(=O)N1CCCC(C(=O)N2CCN(c3cccc(C)c3C)CC2)C1 (stereo not drawn) | x | x | x | 11µM*
CC1=NN(c2nc(-c3ccc(C)cc3)cs2)C(=O)C1N=Nc1cccc(C)c1 (stereo not drawn) | 20* | 29 | 3% | 0%
COc1ccc(Cl)cc1C(Nc1cccnc1)c1ccc2cccnc2c1O (stereo not drawn) | 1 | -6 | 11µM* | u
Cc1ccc(C)c(-c2cc(C(=O)Nc3cccnc3)c3ccccc3n2)c1 | 0 | -8 | 11µM* | -6%
Cc1ccc(NCc2ccc([N+](=O)[O-])s2)cc1 | 25* | 49* | -21% | 5%
Brc1ccccc1OCCCN1CCOCC1 | 32* | 50* | 19% | 20%
CCOc1ccc(-c2nnn(CC(=O)NCc3ccc(OC)cc3)n2)cc1OCC | -7 | -15 | u | u
COc1ccc(CN2CCCC(CO)(Cc3ccc(F)cc3F)C2)cc1 (stereo not drawn) | -2 | -5 | 10µM* | -42%[46.1 µM]
SMILES | CHX counter | Shiga toxin inh | Marburg entry inh | Lassa entry inh
CCC(=O)N1N=C(c2ccc(NS(C)(=O)=O)cc2)CC1c1ccc(N(C)C)cc1 (stereo not drawn) | 30* | 72* | x | x
O=[N+]([O-])c1ccc(S(=O)(=O)NCCc2cn3ccccc3n2)cc1 | -5 | -15 | 10% | 15%
O=C(O)CC(NC(=O)c1ccncc1)c1ccccc1 (stereo not drawn) | 5 | -9 | u | -25%[46.1 µM]
O=C1[C@H]2[C@H]3[C@H](O)[C@H](O)C/C(=N/OCc4ccccc4)[C@@H]3CC[C@@H]2C(=O)N1C1CCCCC1 | x | x | -14%[14.2 µM] | x
O=C(NCc1ccccc1)c1c[nH]c2cc3c(cc2c1=O)OCCO3 | 37* | 30* | u | -23%
CC1CCC(C(C)C)C(OC(=O)Cn2c(-c3ccc(Br)cc3)[n+](C)c3ccccc32)C1 (stereo not drawn) | 11 | 7 | u | u
O=C1CS/C(=N\N=C\c2ccco2)N1c1ccccc1 | 15* | 45 | u | -23%[46.1 µM]
COCCNC(=O)CN1C(=O)CCn2nc(-c3cn(C)c4ccccc34)cc21 | x | x | x | 27%[46.1 µM]
C=CCOC(=O)/C(=C\c1ccccc1)NC(=O)c1ccc(C)cc1 | 36* | 100* | x | x
Cc1ccc(NC(=O)c2ccc(Nc3ccccc3F)nc2)cc1 | 40* | 15 | 42% | -1%
COP(=O)(OC)C(Nc1ccccn1)c1ccccc1 (stereo not drawn) | 3 | -9 | -6% | 12%
